From PubChem BioAssay

Experiments:
[1] = system: Human papillomavirus type 1a protein E7 (residues 44-93); assay: small molecules binding HPV E7 44-93 – biochemical, small-molecule microarray, residues 44-93, 635 nm fluorescence, primary screen (AID 1108); conditions: fluorescence 635 nm, higher = more signal;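 further: E7 fragment applied at 1 µg/mL in TBST for 1 h at 4 C; score combines spot fluorescence with its signal to noise ratio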
[2] = hepatitis C replication reporter changes, two-sided – Huh7 cells, luciferase reporter, HCV replication inhibitor project, primary screen (AID 1109); conditions: Huh7 HCV replicon luciferase reporter, 48 h; higher = more signal;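 further: huh7 hepatoma cells harbouring a luciferase neomycin HCV replicon reporter; luciferase luminescence as measure of HCV replicon replication; test concentration not given here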
[3] = molecular target: Left-right determination factor 2 (Homo sapiens) (UniProt O00292); assay: small molecules binding LEFTY2 protein – biochemical, small-molecule microarray, 635 nm fluorescence scan, primary screen (AID 1110); conditions: higher = more signal
Left-right determination factor 2 (Homo sapiens), sequence (O00292 whole entry, looked up): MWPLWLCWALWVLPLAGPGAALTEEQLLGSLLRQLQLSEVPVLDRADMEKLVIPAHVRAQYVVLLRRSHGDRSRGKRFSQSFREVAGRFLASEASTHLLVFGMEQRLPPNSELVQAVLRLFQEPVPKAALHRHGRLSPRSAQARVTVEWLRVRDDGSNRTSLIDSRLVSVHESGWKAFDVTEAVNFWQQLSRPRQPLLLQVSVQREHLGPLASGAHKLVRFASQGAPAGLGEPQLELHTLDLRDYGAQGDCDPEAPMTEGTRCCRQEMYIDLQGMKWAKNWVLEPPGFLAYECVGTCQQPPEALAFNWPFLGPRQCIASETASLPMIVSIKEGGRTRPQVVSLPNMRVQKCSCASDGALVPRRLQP

[4] = molecular target: Calmodulin-1 (Homo sapiens) (UniProt P0DP23); assay: small molecules binding calmodulin-1 with EGTA – biochemical, small-molecule microarray, Cy5-labelled CALM1, profiling panel (AID 1111); conditions: Cy5-CALM1 binding fluorescence, higher = more signal;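 further: labelled calmodulin applied in Tris saline Tween buffer holding calcium plus EGTA and DTT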
[5] = molecular target: Calmodulin-1 (Homo sapiens) (UniProt P0DP23); assay: small molecules binding Ca-loaded calmodulin-1 – biochemical, small-molecule microarray, Cy5-labelled CALM1, plus calcium, artefact control for SMM control-protein annotation, profiling panel (AID 1112); conditions: Cy5-CALM1 binding fluorescence, higher = more signal;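 further: score merges spot fluorescence with signal to noise from triplicate slides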
[6] = probe aWnt5a binding to arrayed compounds – biochemical, biotinylated probe, 635/667 nm fluorescence, primary screen (AID 1113); conditions: small-molecule microarray, higher = more signal;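 further: score merges 667 nm fluorescence intensity with signal-to-noise per printed feature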
[7] = probe aShh binding to arrayed compounds – biochemical, biotinylated probe, 635/667 nm fluorescence, primary screen (AID 1114); conditions: small-molecule microarray, higher = more signal;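 further: probe is biotin-labelled aShh protein from a stem cell growth factor screen; measures binding of labelled protein to compounds printed on the slide; score merges feature fluorescence at 667 nm with signal-to-noise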
[8] = probe aNog binding to arrayed compounds – biochemical, biotinylated probe, 635/667 nm fluorescence, primary screen (AID 1115); conditions: small-molecule microarray, higher = more signal;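 further: probe is biotinylated aNog protein used at 0.15 µg/mL for 1 h at 4 C; z-score combines 667 nm fluorescence of each spot with its signal to noise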
[9] = molecular target: Torsin-1A-interacting protein 1 (Homo sapiens) (UniProt Q5JTV8); assay: compound microarray binding of lysate hLAP1 – cell lysate, small-molecule microarray, COS7 lysate, 635/667 nm fluorescence, primary screen (AID 1116); conditions: 635 nm fluorescence, higher = more signal
Torsin-1A-interacting protein 1 (Homo sapiens), sequence (Q5JTV8 whole entry, looked up): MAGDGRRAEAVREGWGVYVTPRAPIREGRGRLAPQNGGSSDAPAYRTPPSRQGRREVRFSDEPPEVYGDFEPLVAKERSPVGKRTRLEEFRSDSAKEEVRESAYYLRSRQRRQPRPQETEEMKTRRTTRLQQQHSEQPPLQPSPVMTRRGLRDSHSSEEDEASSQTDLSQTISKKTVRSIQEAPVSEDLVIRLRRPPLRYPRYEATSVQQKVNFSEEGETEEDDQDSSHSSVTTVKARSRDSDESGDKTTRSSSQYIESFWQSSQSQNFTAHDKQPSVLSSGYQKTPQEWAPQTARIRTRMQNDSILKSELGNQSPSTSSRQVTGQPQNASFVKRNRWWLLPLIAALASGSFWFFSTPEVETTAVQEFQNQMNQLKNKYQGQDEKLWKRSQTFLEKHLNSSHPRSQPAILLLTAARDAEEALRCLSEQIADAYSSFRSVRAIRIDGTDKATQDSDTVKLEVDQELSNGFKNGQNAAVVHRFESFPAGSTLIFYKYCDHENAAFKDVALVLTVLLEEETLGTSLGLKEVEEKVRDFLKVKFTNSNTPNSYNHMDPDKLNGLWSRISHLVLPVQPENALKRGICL

[10] = molecular target: Alpha-bungarotoxin (Bungarus multicinctus) (UniProt P60615); assay: compounds binding labelled alpha-BTX control protein – biochemical, small-molecule microarray, Alexa647 label, 635/667 nm fluorescence, artefact control for SMM control protein annotation, profiling panel (AID 1117); conditions: alpha-BTX-A647 binding fluorescence, higher = more signal
Alpha-bungarotoxin (Bungarus multicinctus), sequence (P60615 whole entry, looked up): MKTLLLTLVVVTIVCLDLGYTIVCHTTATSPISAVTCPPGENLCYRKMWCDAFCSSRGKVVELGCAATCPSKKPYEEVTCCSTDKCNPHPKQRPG

| SMILES | composite z-score [1] | z-score [2] | composite z-score [3] | composite z-score [4] | composite z-score [5] | composite z-score [6] | composite z-score [7] | composite z-score [8] | composite z-score [9] | composite z-score [10] |
| --- | --- | --- | --- | --- | --- | --- | --- | --- | --- | --- |
| C=C(COC)/C(=C/C[C@@H](OC(C)=O)c1ccc(CO)o1)c1cc(C(=O)OC)ccc1OC | 0.531 | -1.45 | -0.0379 | -0.177 | -0.9 | -0.096 | 0.479 | 0.184 | -0.315 | 0.202 |
| Cc1ccc(S[C@]2(C(=O)NC(C)C)CC(=O)N(Cc3ccccc3Cl)[C@@H]2c2ccc(CO)cc2)cc1 | 0.949 | -1.81 | -1.76 | -0.142 | 0.214 | -0.154 | -0.0035 | -0.429 | 0.98 | 1.07 |
| CC(CO)N1C(=O)[C@@H]2[C@H]3C(=O)OCC=C[C@H]3OC23C=CCN(c2ccc(Cl)cc2)C(=O)[C@@H]13 (stereo not given in full) | -0.716 | -0.205 | -2.63 | -0.669 | -0.934 | -0.178 | 1.71 | -0.273 | -1.67 | -1.94 |
| Cc1ccc(N2C(=O)c3ccccc3[C@](C)(C(=O)NCc3ccccc3)[C@@H]2c2ccc(CO)cc2)nc1 | -0.192 | 0.478 | -0.0146 | -0.416 | -0.497 | 0.0079 | -0.0837 | -0.108 | 0.263 | -0.3 |
| COc1cc2c(cc1OC)CN(C(=O)[C@@H]1[C@H]3C(=O)O[C@H](c4ccccc4)[C@H](c4ccccc4)N3[C@H](c3ccc(O)cc3)[C@@]13C(=O)Nc1ccc(C#CCCO)cc13)CC2 | 1.12 | -1.09 | 0.686 | 0.758 | -0.224 | -0.0538 | -0.11 | -0.102 | 0.678 | 0.319 |
| COCCOC(=O)N1C(=O)[C@@]2(c3cc(C#Cc4ccc(OC)cc4)ccc31)[C@H](C(=O)NC[C@H](O)c1ccccc1)[C@H]1C(=O)O[C@H](c3ccccc3)[C@H](c3ccccc3)N1[C@@H]2c1ccc(OCCO)cc1 | 1.42 | -1.52 | 0.46 | 1.16 | -0.0063 | 0.0031 | 0.0469 | 0.371 | 1.14 | 1.53 |
| Cc1ccc(F)cc1S(=O)(=O)N[C@@H]1CCN(Cc2cccc3[nH]ccc23)C1 | -0.0347 | -1.57 | 0.682 | -0.517 | -1.03 | -0.0685 | -0.153 | -0.492 | 0.852 | 0.111 |
| C=C[C@@H](C)[C@H](O)c1ccc(OCCO)cc1 | -0.355 | 0.27 | -2.31 | -0.912 | 0.521 | -0.262 | -0.289 | -0.446 | -0.73 | -1.16 |
| COc1cc(NN2C(C(O)C3CCCCC3)C=CC3C(=O)N(C)C(=O)C32)cc(OC)c1OC (stereo not given) | 1.44 | -0.611 | 0.0347 | 2.01 | 0.964 | 0.265 | 0.417 | 1.32 | 1.32 | 1.72 |
| COc1cc2c(cc1O)C(c1cccs1)N(Cc1sc3ccccc3c1Cl)CC2 (stereo not given) | 1.48 | -1.7 | 0.659 | 1.66 | 0.334 | -0.0345 | 0.199 | 0.593 | 1.33 | 1.87 |
| COCCCNC(=O)[C@@]1(Sc2ccc(C)cc2)CC(=O)N(C(C)C)[C@@H]1c1ccc(CO)cc1I | 1.27 | -3.44 | -0.327 | -0.0081 | -0.0868 | -0.096 | -0.291 | -0.289 | 0.722 | 0.487 |
| CCOC(=O)C[C@H]1[C@H](OC(=O)c2ccc(-c3ccccc3)cc2)[C@@H](NC(=O)Cc2ccc(OC)cc2)c2cc(OCCCO)ccc2N1C(=O)Cc1ccc(OC)cc1 | 0.102 | -0.261 | -0.0069 | 0.655 | 0.767 | -0.0114 | 0.0952 | 0.0759 | 0.456 | 0.913 |
| C=CCC(OC(C)=O)[C@@H]1[C@@H](N(Cc2cc3ccccc3o2)C(=O)c2ccc(-c3ccccc3)cc2)c2cc(OCCCO)ccc2N1C(=O)Cc1ccc(OC)cc1 (stereo not given in full) | -0.401 | -1.46 | 0.0189 | -0.184 | 0.464 | -0.0758 | -0.335 | -0.216 | -0.195 | -0.17 |
| O=C(O)[C@H]1C[C@H]2C(=O)N[C@@H](Cc3ccccc3)C(=O)N2[C@H]1c1cccc(OCCO)c1 | 0.0635 | 4.5 | 0.978 | -0.309 | -0.411 | 0.0079 | -0.214 | 0.185 | 0.543 | 0.366 |
| C=C(C)C1CCC(C(O)C2C=CC3C(=O)N(C)C(=O)C3N2Nc2cc(OC)c(OC)c(OC)c2)CC1 (stereo not given) | 1.4 | -0.355 | 0.428 | 0.655 | -0.157 | 0.0101 | -0.0243 | 0.993 | -0.161 | 1.26 |
| COCCOC(=O)N1C(=O)[C@@]2(c3ccccc31)[C@H](c1ccc(OCCO)cc1)N1[C@H](c3ccccc3)[C@H](c3ccccc3)OC(=O)[C@H]1[C@@H]2C(=O)N1CCCCCCC1 | 1.52 | -1.56 | 1.83 | 3.21 | 1.79 | 1.61 | 3.26 | 3.73 | 5.85 | 5.03 |

| SMILES | composite z-score [1] | z-score [2] | composite z-score [3] | composite z-score [4] | composite z-score [5] | composite z-score [6] | composite z-score [7] | composite z-score [8] | composite z-score [9] | composite z-score [10] |
| --- | --- | --- | --- | --- | --- | --- | --- | --- | --- | --- |
| COc1ccc([Si](C)(C)[C@H]2[C@H](CCO)O[C@@]3(C(=O)N(Cc4ccccc4)c4ccc(N5CCOC5=O)cc43)[C@@H]2C)cc1 | 0.27 | -4.13 | 0.28 | 0.284 | 0.299 | -0.0239 | 0.0062 | 0.325 | 0.673 | 0.0997 |
| COC(=O)[C@@]1(Cc2ccc(OC)cc2)[C@H]2c3cc(C(=O)N4CCCC4)n(Cc4ccc(S(C)(=O)=O)cc4)c3C[C@H]2CN1C(=O)c1ccccc1 | 0.918 | -0.887 | -0.0914 | 2.06 | 0.955 | 0.108 | 0.883 | -0.121 | 1.05 | 0.448 |
| [N-]=[N+]=NCc1ccccc1C[C@]1(C(=O)N2CCOCC2)COC(c2ccc(OCCCO)cc2)=N1 | 1.01 | -1.54 | -0.305 | 2.35 | 0.822 | 0.168 | 0.0326 | 1.87 | 2.22 | 0.326 |
| O=C1O[C@H](c2ccccc2)[C@H](c2ccccc2)N2[C@H]1[C@@H](C(=O)O)[C@]1(C(=O)Nc3ccc(C#CC4(O)CCCCCC4)cc31)[C@H]2c1ccc(O)cc1 | 0.628 | -0.772 | -0.114 | 0.277 | 0.431 | -0.124 | 0.0611 | -0.291 | -0.0781 | -0.0118 |
| C=CCC(OC(C)=O)[C@@H]1[C@@H](N(Cc2ccc(-c3cccc(C(F)(F)F)c3)o2)C(=O)c2ccc(C)cc2)c2cc(OCCCO)ccc2N1C(=O)Cc1ccc(OC)cc1 (stereo not given in full) | -0.918 | -0.466 | -0.115 | -0.697 | -1.06 | 0.0327 | -0.439 | -0.565 | 0.163 | -0.056 |
| COCC1C2CC[C@H]3C(OCc4ccc(OC)cc4)OC[C@]4(C)[C@H]3C2=C(CN4C(=O)OC(C)(C)C)[C@H](C)C1COC (stereo not given in full) | 1.4 | -0.733 | 0.366 | 2.47 | 0.671 | -0.0134 | 0.0898 | -0.373 | 0.782 | 1.14 |
| C=CCC(OC(C)=O)[C@@H]1[C@@H](N(Cc2ccc(-c3cccc(C(F)(F)F)c3)o2)C(=O)Cc2ccc(OC)cc2)c2cc(OCCCO)ccc2N1C(=O)Cc1ccc2ccccc2c1 (stereo not given in full) | -0.763 | 0.685 | -0.429 | -0.472 | -0.427 | -0.0383 | -0.206 | -0.463 | -0.33 | 0.553 |
| O=C1c2ccccc2[C@](Cc2ccccc2I)(C(=O)NC2CC2)[C@H](c2ccc(CO)cc2)N1Cc1ccccc1C(F)(F)F | 1.45 | -2.2 | -1.16 | 0.463 | -0.541 | -0.0735 | -0.147 | -0.484 | 0.103 | 0.968 |
| COCC(=C=CC[C@H](O)c1cccc(OCCO)c1)C[C@H](O)COCc1ccccc1 | 0.768 | -0.754 | -0.35 | -0.238 | -0.135 | 0.0037 | 0.191 | -0.0863 | 1.58 | -0.363 |
| CCOC(=O)C[C@H]1[C@H](OC(=O)c2ccccc2-c2ccccc2)[C@@H](NC(=O)c2ccccc2)c2cc(OCCCO)ccc2N1C(=O)c1ccccc1 | 0.374 | -0.843 | 0.345 | 0.114 | 0.148 | -0.0425 | -0.0146 | -0.0926 | -0.244 | 0.0475 |
| C=CCC(OC(C)=O)[C@@H]1[C@@H](N(Cc2cccc3ccccc23)C(=O)c2cccc3ccccc23)c2cc(OCCCO)ccc2N1C(=O)c1ccc2ccccc2c1 (stereo not given in full) | 0.475 | -0.351 | 0.156 | -0.0677 | 0.476 | -0.0748 | 0.0494 | 0.185 | 0.184 | 0.0426 |
| C[C@@H]1ON(c2ccc(I)cc2)[C@H](c2ccc(OC(=O)OC(C)(C)C)cc2)[C@H]1C(=O)N1C(=O)OC[C@H]1Cc1ccccc1 | 1.15 | -1.12 | 0.628 | 0.501 | -0.502 | -0.241 | -0.0431 | -0.321 | 0.362 | 0.943 |
| Cc1nc2cc(Br)ccc2c(=O)n1Cc1cccc(O)c1 | 0.804 | 0.201 | 0.874 | 0.523 | 0.302 | -0.0263 | -0.0946 | 0.761 | 1.21 | -0.0871 |
| CC(C)C[C@@H]1NC(=O)[C@@H]2C[C@H](C(=O)NCCCCCC[N+](C)(C)C)[C@H](c3cccc(OCCO)c3)N2C1=O | 1.31 | -0.926 | -0.184 | -0.105 | -0.744 | -0.156 | -0.0234 | -0.249 | 0.369 | 0.446 |
| Cc1ccc(S[C@]2(C(=O)NC(C)C)CC(=O)N(C(C)C)[C@@H]2c2ccc(CO)cc2I)cc1 | 0.973 | -1.75 | -0.485 | 0.198 | -0.114 | -0.104 | 0.216 | -0.327 | 0.322 | -0.174 |
